Experimental data as given in publication PMC4336329 (PLoS ONE, 2015).
The campaign covered roughly 310,000 compounds. About 2,200 (0.71%) showed an effect of 50% or more. Effects have a minus sign here. For the sample, strong results were picked, then their nearest neighbours and some compounds at random.

target: human ether-à-go-go-related gene (hERG) potassium channel (human, UniProt Q12809); assay: primary screen, population patch clamp on CHO cells stably expressing hERG; higher = less effect of the substance
Sequence (Q12809 whole entry, looked up): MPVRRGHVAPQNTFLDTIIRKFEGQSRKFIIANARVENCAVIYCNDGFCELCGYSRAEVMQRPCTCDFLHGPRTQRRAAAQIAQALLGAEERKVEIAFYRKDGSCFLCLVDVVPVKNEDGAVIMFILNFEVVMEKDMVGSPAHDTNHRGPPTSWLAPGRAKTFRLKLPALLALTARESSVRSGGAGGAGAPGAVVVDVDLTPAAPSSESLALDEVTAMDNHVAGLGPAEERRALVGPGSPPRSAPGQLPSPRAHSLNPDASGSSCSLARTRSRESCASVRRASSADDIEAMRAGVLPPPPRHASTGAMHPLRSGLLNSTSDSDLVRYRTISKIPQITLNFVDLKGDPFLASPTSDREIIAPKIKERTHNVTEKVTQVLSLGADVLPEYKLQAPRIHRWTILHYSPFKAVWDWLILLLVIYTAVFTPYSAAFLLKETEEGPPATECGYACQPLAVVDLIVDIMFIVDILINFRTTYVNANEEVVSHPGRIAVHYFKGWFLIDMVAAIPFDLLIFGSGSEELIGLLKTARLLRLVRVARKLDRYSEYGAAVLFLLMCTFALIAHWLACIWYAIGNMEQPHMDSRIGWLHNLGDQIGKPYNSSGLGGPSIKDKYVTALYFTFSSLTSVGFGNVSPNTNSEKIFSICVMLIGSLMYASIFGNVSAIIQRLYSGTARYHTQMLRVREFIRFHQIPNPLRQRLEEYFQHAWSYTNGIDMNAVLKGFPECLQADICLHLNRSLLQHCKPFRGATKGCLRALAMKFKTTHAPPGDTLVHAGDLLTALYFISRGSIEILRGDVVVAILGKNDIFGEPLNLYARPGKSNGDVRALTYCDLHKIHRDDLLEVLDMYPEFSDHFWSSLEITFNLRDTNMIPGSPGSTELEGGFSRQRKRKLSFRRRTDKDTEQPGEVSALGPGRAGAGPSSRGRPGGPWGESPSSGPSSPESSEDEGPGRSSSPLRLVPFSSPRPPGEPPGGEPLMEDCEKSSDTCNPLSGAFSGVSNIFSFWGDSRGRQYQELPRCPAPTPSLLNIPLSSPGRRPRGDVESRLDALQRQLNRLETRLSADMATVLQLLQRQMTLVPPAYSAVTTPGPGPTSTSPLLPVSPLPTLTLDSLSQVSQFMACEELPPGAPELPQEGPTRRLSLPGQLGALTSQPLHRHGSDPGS

Structure (SMILES) | hERG current change (%, negative = inhibition) at 1uM [%]
CCN(CC)CC(=O)NN=C(c1ccccc1)c1ccccc1 | -78.2
Cc1cc(C)n(-c2cc(N3CCN(C(=O)c4ccc(C(C)(C)C)cc4)CC3)ccc2[N+](=O)[O-])n1 | 3.39
CCOC(=O)C1(CCOc2ccccc2)CCN(Cc2cnc(SC)nc2)CC1 | -28.4
CCOC(=O)CSc1nc(CC)nc2ccccc12 | 4.2
Cc1cc(C)nc(/N=C(\N)Nc2ccc(OCCC(C)C)cc2)n1 | -55.9
O=S(=O)(c1cccs1)N1CN(C2CCCCC2)c2nc3ccccc3nc21 | 0.376
Cc1cc(=S)[nH]c2c(C)cccc12 | 15.9
CCCc1[nH]n(-c2ccc([N+](=O)[O-])cc2)c(=O)c1C=NCCN1CCNCC1 | -9.24
COC(=O)c1ccc(-c2nc(O)c(C)s2)cc1 | 9.1
Cc1nc2nc(N)nn2c(C)c1C/C=C/c1ccccc1 | 2.83
COCCn1c(SCC(=O)c2c[nH]c3ccccc23)nnc1-c1ccncc1 | 7.84
COc1ccc2c(c1)c1c3n2CCN(C)C3=NCC1.Cl | -54.9
OCCC1CN(Cc2cccn2-c2nccs2)CCN1Cc1ccc(F)c(F)c1 (stereo not shown) | -85
O=C(CSc1cn(Cc2ccccc2)c2ccccc12)N1CCOCC1 | -4.92
COc1ccccc1/C=C/CN1CCC(CO)(Cc2ccccc2)CC1 | 0.366
CC1=CCC(C(=O)O)C(C(=O)Nc2cccnc2)C1 (stereo not shown) | 5.97
Cc1ccc(C(=O)NCC(=O)N2CCCCCCC2)cc1 | 20.7
Cc1ccc(C)c(S(=O)(=O)N2CCCOC2CNC(=O)C(=O)NC2CC2)c1 (stereo not shown) | 19.9
O=C(Nc1ccnn1C1CCN(C2CCCC2)CC1)c1ccccc1Cl | 6.27
COc1ccc(OC)c(/C=N/NC(=O)C(=O)N2CCCC2)c1 | 1.25
OCCNC(=S)NCCc1ccccc1 | 9.19
N#Cc1ccc(S(=O)(=O)N2CCN(CC(=O)Nc3ccccc3C(=O)NC3CC3)CC2)cc1 | -67.3

Structure (SMILES) | hERG current change (%, negative = inhibition) at 1uM [%]
O=C(NCc1cccnc1)/C(=C/c1ccccc1)NC(=O)c1ccccc1 | -23.3
CCC(=O)c1ccc(OCC(O)CN2CCOCC2)cc1 (stereo not shown) | 17.8
OCCC1CN(Cc2cccn2-c2ccccn2)CCN1C1CCCC1 (stereo not shown) | 3.68
S=C(Nc1ccc(Cl)cc1Cl)N1CCN(c2ccccn2)CC1 | 12.7
Cl.OC(COc1ccccc1)CN1CCN(CC(O)COc2ccccc2)CC1 (stereo not shown) | -19.5
CCn1cc(CN2CCC(n3nccc3NC(=O)c3cccc(F)c3)CC2)cn1 | 6.11
N#CCCSc1ncnc2c1oc1ccccc12 | 4.55
COc1ccc(CCNC(=O)C2CCN(C(=O)c3ccc(OC)c(OC)c3)CC2)cc1 | 13.3
COc1ccc(Nc2nc(N)nc(CN(C)C3CCCCC3)n2)cc1 | -17.9
COC(=O)c1ccccc1C(=O)N(Cc1cccnc1)CC1CCCN(C2CCCCC2)C1 (stereo not shown) | -7.49
CN1/C(=C\C=C\C2=[N+](C)c3ccc4ccccc4c3C2(C)C)C(C)(C)c2ccccc21.[O-][Cl+3]([O-])([O-])[O-] | -43.6
CCOc1ccc(OCCN2CCCCC2)cc1.O=C(O)C(=O)O | -4.9
CCOC(=O)c1[nH]c2ccc(F)cc2c1NC(=O)CN1CCN(C/C=C/c2ccccc2)CC1 | -77.3
CSCCC(=O)N(C)CC1CCCN(CCc2cccc(C(F)(F)F)c2)C1 (stereo not shown) | -55.1
Cc1cccn2c(=O)c3cc(C(=O)NC4CCCC4)n(C)c3nc12 | 9.12
CCN1CCN(c2c(Cl)cccc2NC(=O)c2ccc([N+](=O)[O-])o2)CC1 | -77
Cc1ccc(CN2C(=O)CCC2C(=O)NCc2ccccc2Cl)cc1 (stereo not shown) | 7.62
O=C(O)CCn1nnc(-c2ccccc2)n1 | 10.7
CCOC(=O)c1ccc(NC(=O)Nc2cccc(C)n2)cc1 | 10
CCOC(=O)c1sc2nc(C)nc(N3CCCCC3C)c2c1C (stereo not shown) | -5.1
CCCCCCCn1c(=N)n(CC(O)c2ccco2)c2ccccc21.Cl (stereo not shown) | -76.8
